Assay outcomes from PubChem BioAssay.
Rows were chosen to be rich in hits. Some 7.7% of all compounds tested hit in one or more screens of this group.
RE007 growth inh = qHTS Assay for Inhibitors of the HIV-1 protein Vpr. S. pombe RE007 Vpr strain, BacTiter-Glo ATP luminescence, 24 h. Potency, µM (doses to about 92.2 µM), for the others: at the top dose activity change, negative = less growth, actives largely listed as inhibitors. 360,000 tested, 0.21% active. AID 651644, 2012; active = well fitted falling curve with a large enough effect; inconclusive = small, poorly fitted or top-dose-only effect; inactive = no such curve, though single readings can be large or run the other way; also: potency is read from the fitted curve at half-maximal effect; nearly all actives have a fitted effect of over 50% in size
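Fission yeast RE007 carrying one integrated HIV-1 vpr copy, seeded at OD 0.01 in PMG+AL medium with 23 nL pinned compound. Grown 24 h at 30 degrees; viability read by BacTiter-Glo luminescence after 5 min.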
Tb PYK inh = qHTS of Trypanosoma Brucei Inhibitors; AID 624173, 2012; 410,000 tested, 0.12% active; TbPYK enzyme, Kinase-Glo Plus ATP luminescence, 45 min; Potency, µM (doses to about 76.8 µM), inactives show at the highest dose activity, negative = inhibition, most hits filed as inhibitors; pyruvate kinase (Trypanosoma brucei), Q57TT1; also: potency is read from the fitted curve at half-maximal effect; nearly all actives have a fitted effect of over 50% in size
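Assay buffer: 50 mM TEA pH 7.2, 100 mM KCl, 10 mM MgCl2, 0.05% BSA, 0.01% Tween-20. Pyruvate kinase from T. brucei plus substrate met compound, then ADP (130 uM final). Luminescence was read post 45 min RT.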
FMDV antiviral = High Throughput Screening for Foot and Mouth Disease Virus Antivirals. FMDV antiviral cell-based qHTS. 410,000 tested, 1.2% active. Potency, µM (titrated, usually from 57.9 µM), for the others: top-dose activity change, negative = inhibition, actives largely listed as inhibitors; calls by dose curve; tested in HEK293T cells; also: read-out not given here; potency is read from the fitted curve at half-maximal effect; nearly all actives have a fitted effect of over 45% in size
Sm TGR inh = qHTS Assay for the Inhibitors of Schistosoma Mansoni Peroxiredoxins | Schistosoma mansoni thioredoxin glutathione reductase (TGR), Q962Y6 | purified TGR, DTNB reduction, TNB absorbance 405 nm | Potency, µM (top dose mostly 114 µM), without a hit: top-dose activity change, negative = inhibition, actives largely listed as inhibitors | 360,000 tested, 3% active | AID 485364, 2010; also: potency is read from the fitted curve at half-maximal effect; nearly all actives have a fitted effect of over 60% in size
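First, TGR (20 nM dispensed) and NADPH were mixed with compound. Second, a 15 min room-temperature incubation followed. Third, further NADPH and then DTNB were added to start the reaction. Finally, TNB absorbance was monitored kinetically.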
FBPA Giardia inh = qHTS Assay for Inhibitors of Fructose-1,6-bisphosphate Aldolase from Giardia Lamblia. Potency, µM (doses to about 59.6 µM), for inactives: at the top dose activity, negative = inhibition, hits mostly inhibitors. 290,000 tested, 0.71% active. purified Giardia FBPA; also: potency is read from the fitted curve at half-maximal effect; nearly all actives have a fitted effect of over 55% in size
Target sequence (A8B2U2 whole entry, looked up): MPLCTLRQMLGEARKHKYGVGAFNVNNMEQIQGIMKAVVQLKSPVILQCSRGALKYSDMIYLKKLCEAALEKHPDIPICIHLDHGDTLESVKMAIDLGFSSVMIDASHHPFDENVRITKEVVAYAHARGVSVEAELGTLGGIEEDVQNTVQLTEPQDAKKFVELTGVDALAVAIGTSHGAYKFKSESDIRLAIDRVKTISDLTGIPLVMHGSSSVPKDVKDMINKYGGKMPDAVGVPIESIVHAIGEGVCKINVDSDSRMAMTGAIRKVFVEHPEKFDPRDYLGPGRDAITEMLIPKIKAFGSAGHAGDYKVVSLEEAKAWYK
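40 nM FBPA preincubated 10 min at RT with compound (up to 57.5 uM final), then substrate plus GAPDH/TPI/NAD/arsenate coupling and diaphorase/resazurin added. Fluorescence read after 20 min at RT, 525/598 nm.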
HCMV antiviral = qHTS Assay for inhibitors of the human cytomegalovirus (HCMV); HFF cells, HCMV-luciferase reporter, 72 h; stronger effect = lower value; activity change, negative = inhibition, % at 57.5 µM; 410,000 tested, 4.5% active; in the data active = activity change below about -60%; inconclusive = no clear call, values can overlap the other calls; inactive = above about -39%
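Cell-based, HFFs, 1000 cells/well, 16 h 37C; cpds in DMSO + HCMV-luc, MOI 1 PFU/cell; 72 h 37C; OneGlo luminescence after 5 min RT; norm. to buffer vs Salinomycin 10uM.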
* = called active by the depositor; u = inconclusive; x = no result shown. Unless noted, calls follow the shape of the dose curve; as a rule, active = well fitted curve in the direction sought with a large enough effect; inconclusive = small, poorly fitted or top-dose-only effect, or another doubt; inactive = no such curve, though single readings can be large; an effect the other way counts as inactive or inconclusive. % is scaled to controls: 0 for no effect and ±100 for the full control effect.

SMILES	RE007 growth inh	Tb PYK inh	FMDV antiviral	Sm TGR inh	FBPA Giardia inh	HCMV antiviral
CN(C)CCCNS(=O)(=O)c1ccc(N2CCC(c3ccc(Cl)cc3)=N2)cc1	x	x	x	u	9%	-102*
Cc1ccc(Sc2ncccc2C(=O)O)cc1C	-7%	-1%	u	5%	0%	-67*
O=C(COCc1cc(-c2ccc3c(c2)OCO3)on1)Nc1cccc(O)c1	x	-4%	-23%	-1%	x	-7
CCCCCC(C)N (stereo unspecified)	x	-4%	6%	x	-2%	x
O=C1NC(=O)N(c2ccc3c(c2)OCO3)C(=O)/C1=C/c1cccs1	14%	u	28µM*	u	-11%	99
COc1ccccc1C1CCCN1Cc1nc(-c2ccc(C)s2)oc1C (stereo unspecified)	-13%	2%	-20%	u	-3%	-99*
CSc1ccc(-c2nc(CSCC(=O)N3CCOCC3)c(C)o2)cc1	-3%	-13%	u	8%	-9%	-74*
COc1ccc(S(=O)(=O)Nc2c(C)cc(C)cc2C)c2cccnc12	2%	1%	u	2%	4%	-62*
FC(F)(F)c1ccc(N2CCN(c3cc(-c4ccccc4)nc4ncnn34)CC2)nc1	2%	1%	x	-4%	1%	-98*
COc1ccc(-n2c(=O)c3ccccc3n(CC(=O)NCCc3ccccc3)c2=O)c(OC)c1	x	5%	-14%	-8%	x	-25
COCC(=O)OC1CCn2c1nc1c2C(=O)C(C)=C(NC(C)=O)C1=O (stereo unspecified)	0%	-4%	10µM*	x	x	-79*
CC(=O)n1cc([C@@H]2C=C(C(=O)N3CCN(Cc4ccccc4)CC3)O[C@H](OCc3ccc(CO)cc3)C2)c2ccccc21	-11%	2%	u	25µM*	-24%	-74*
C[N+](C)(C)CCN(Cc1ccc(Cl)cc1)c1ccccn1	-10%	-7%	2%	-37%	3%	-63*
O=C(O)Cn1cnc2c(OCc3ccccc3)ncnc21	-9%	2%	0%	x	x	6
COc1ccc(CN(C)C(=O)c2cccc(NC(=O)CC3SC(N4CCCCC4)=NC3=O)c2)c(OC)c1 (stereo unspecified)	-10%	7%	20µM*	x	x	-77*
COc1ccc(-c2csc(NC(=S)NC(=O)/C=C/c3ccco3)n2)cc1OC	6%	-5%	u	-6%	-7%	-8
O=c1cc(-c2ccccc2F)oc2ccccc12	63µM*	2%	39%	1%	1%	53
CC(C)c1cc2c(c(O)c1O)[C@@]13CCCC(C)(C)C1CC2OC3=O (stereo partly specified)	-11%	u	u	2.8µM*	5µM*	9
CC1CCc2c(c3ccccc3n2C(=O)CCl)C1 (stereo unspecified)	-21%	-16%	20µM*	8.9µM*	u	-13
Cc1ccc(Cl)cc1-n1ncc2c(Nc3ccc4c(c3)OCCO4)ncnc21	x	-4%	u	2%	x	-88*
CCN1CCCC1CNC(=O)c1cnn(-c2nccc(-c3ccccc3F)n2)c1C (stereo unspecified)	x	x	-6%	x	x	x
COCCNC(=O)CCCn1c(SCC(=O)Nc2ccc(F)cc2)nc2c(sc3ccccc32)c1=O	x	-2%	7%	1%	x	-13
CCOc1ccc(CNC(=O)Cn2nc(C)n3cccc3c2=O)cc1	x	6%	-9%	7%	x	15
CC(=O)c1ccccc1OC(=O)c1ccc([N+](=O)[O-])o1	-9%	3%	-4%	16µM*	-26%	106
O=c1oc2c(CN3CCOCC3)c(O)c(Cl)cc2c2c1CCCC2	1%	-2%	-1%	45µM*	u	-25
SMILES	RE007 growth inh	Tb PYK inh	FMDV antiviral	Sm TGR inh	FBPA Giardia inh	HCMV antiviral
COc1ccccc1C(=O)Nc1nc(-c2ccc(S(=O)(=O)N3CCOCC3)cc2)cs1	-12%	-4%	3.2µM*	2%	-3%	-95*
Cc1ccc(C(=O)Nc2nc(C)c(C(=O)N(C)C)s2)o1	-8%	-12%	28%	-1%	-9%	85
COCCNc1cc(-c2ccccc2C)ncn1	x	x	2%	x	-17%	x
Cc1ccc(C2=NC(C)(C)N=C2SCC(=O)Nc2ccc(Cl)cc2)cc1	9%	3%	32µM*	u	-7%	-25
CCOc1ccc(NC(=O)c2cccc3ccccc23)cc1	6%	0%	35%	-3%	-5%	5
CCCNC(=S)Nc1ccc(Br)cc1	-20%	-8%	35%	-11%	x	-32
C[C@@H]1CCCCO[C@H](CN(C)C(=O)C2CCCCC2)[C@@H](C)CN([C@H](C)CO)C(=O)c2cc(NS(=O)(=O)c3cccs3)ccc2O1	x	x	x	x	x	0
Cc1cc(C)cc(N(C(=O)c2snc(C(N)=O)c2N)C(C(=O)NCC2CCCO2)c2cccs2)c1 (stereo unspecified)	4%	-3%	-11%	-7%	-3%	-93*
CCc1ccc(-c2nc(NC(=O)c3ccc(OCC(=O)Nc4ccc(F)cc4)c(OC)c3)sc2C)cc1	x	-12%	-15%	-4%	6%	6
CCn1c(-c2ccc(N(C)C)cc2)nc2ccccc21	-16%	-13%	-27%	6%	x	-96*
COc1ccccc1-c1cc(C(F)(F)F)nc(S(=O)(=O)CCCC(=O)Nc2cc(Br)ccc2O)n1	x	-4%	18%	-15%	x	55
O=C(Nc1ccccc1OCc1cc(=O)n2ccccc2n1)Nc1ccccc1C(F)(F)F	x	-4%	5%	6%	x	-3
O=S(=O)(CCc1ccccc1)c1nnnn1C1CCCCC1	x	x	x	x	0%	x
